Source: PubChem BioAssay (several laboratories)
Shown are actives, neighbours in structure and some others; about 3.2% of the full set was active somewhere.
GDH-TPI inh = GDH-TPI coupling enzyme inhibitors, primary screen, artefact control for M. tuberculosis FBA inhibitor project, biochemical, absorbance, full deck; GDH-TPI coupled enzyme counterscreen, NADH absorbance; inhibition, % at 4.8 µM; 360,000 tested, 1.2% active; in the data active = inhibition above about 30%
FBA Mtb inh = Mtb FBA enzyme inhibitors, primary screen, biochemical, fluorescence, strain H37Rv. 360,000 tested, 2.3% active. inhibition, % at 1 µM. purified M. tuberculosis FBA, fluorescence read-out. AID 588726, 2011. Fructose-bisphosphate aldolase (Mycobacterium tuberculosis (strain ATCC 25618 / H37Rv)), …; in the data active = inhibition above about 27%
TcdB GH inh = TcdB glycohydrolase inhibitors, primary screen, biochemical, single point, plate reader | Toxin B (Clostridioides difficile), P18177 | TcdB glycohydrolase enzymatic assay | inhibition, % at 9.99 µM | 350,000 tested, 0.24% active | AID 652162, 2013; in the data active = inhibition above about 10%
Yp Topo-I inh = Yersinia pestis topoisomerase I inhibitors, primary screen, biochemical, cleavage product accumulation, plate reader, single point | DNA topoisomerase I (Yersinia pestis CO92) | Y. pestis Topo-I cleavage product accumulation | activity, % at 10 µM | 360,000 tested, 0.064% active; in the data active = activity above about 50%, passing the limit was not always enough
PrPC TRFRET = inhibitors of human cell surface prion protein PrPC, primary screen, cell-based, TR-FRET | Major prion protein (Homo sapiens), P04156 | TR-FRET read-out | inhibition, % at 13.8 µM | 370,000 tested, 0.43% active; in the data active = inhibition above about 24%
PrPC TRFRET cf = confirmation of inhibitors of cell surface human prion protein, confirmation, cell-based, TR-FRET; 1,500 tested, 65% active; cell surface PrPC level; inhibition, % at 13.8 µM; shares compounds with PrPC TRFRET; AID 743200, 2013; in the data active = inhibition above about 25%
LD9 cytotox = cytotoxicity in LD9 cells, cytotoxicity control for cell surface PrPc inhibitor project, cell-based, luminescence, high throughput; shares compounds with PrPC TRFRET; inhibition, % at 13.8 µM; luminescence viability; 1,500 tested, 29% active; in the data active = inhibition above about 9.5%
Each line names hits and unclear results; the compound was inactive in the other large screens (follow-up assays come after a bar, where shown).

COC(=O)C[C@@H]1CC[C@H]2[C@H](COc3ccc(NC(=O)c4cccc(OC)c4)cc3C(=O)N2C)O1	none (no result: GDH-TPI inh, FBA Mtb inh, Yp Topo-I inh, PrPC TRFRET)
Cc1ccc(C)c(S(=O)(=O)N2CCN(C(=O)c3ccccc3Cc3ccccc3)CC2)c1	PrPC TRFRET 55 | PrPC TRFRET cf inactive | LD9 cytotox inactive
CC(=O)N1[C@@H]2Cn3c(cccc3=O)[C@H]1[C@@H](C(=O)NCC1CCCCC1)[C@@H]2CO	none (no result: GDH-TPI inh, FBA Mtb inh, Yp Topo-I inh, PrPC TRFRET)
CC(C)C(=O)NC(c1ccc(Cl)cc1Cl)c1ccc2cccnc2c1O (configuration not stated)	PrPC TRFRET 29.6 | PrPC TRFRET cf 25.3 | LD9 cytotox 9.8
CCOc1ccc2oc(C(=O)N3CCCN(C)CC3)c(C)c2c1	none
COCC(=O)Nc1ccc2c(c1)C(=O)N(C)[C@H]1CC[C@H](CC(=O)NCCc3ccccc3)O[C@H]1CO2	none (no result: GDH-TPI inh, FBA Mtb inh, Yp Topo-I inh, PrPC TRFRET)
CCCCCCCCCCCCCCCC[n+]1ccccc1	PrPC TRFRET 27.7 | PrPC TRFRET cf 39.5 | LD9 cytotox 36.1
C[C@@H]1CN([C@H](C)CO)C(=O)Cc2cc(N(C)C)ccc2O[C@@H]1CN(C)Cc1ccc(-c2ccccc2)cc1	none (no result: GDH-TPI inh, FBA Mtb inh, Yp Topo-I inh, PrPC TRFRET)
COc1cccc(NC(=O)c2nc(S(C)(=O)=O)ncc2Cl)c1	PrPC TRFRET 82.6 | PrPC TRFRET cf inactive | LD9 cytotox 93.6
CCCOc1ccc(/C(O)=C2\C(=O)C(=O)N(c3ccccn3)C2c2ccccc2F)cc1C (configuration not stated)	PrPC TRFRET 44.5 | PrPC TRFRET cf 89.4 | LD9 cytotox inactive
CCOc1ccc(NC(=S)Nc2cccc3cnccc23)cc1	none (no result: TcdB GH inh)
CC(C)C[C@@H](CN1CCC[C@H]1CN1C(=O)C(=O)NC[C@@H]1Cc1ccccc1)N1C[C@H](Cc2ccc(O)cc2)N(CC2CCCCCC2)C(=O)C1=O	PrPC TRFRET 26 (no result: GDH-TPI inh, FBA Mtb inh, Yp Topo-I inh) | PrPC TRFRET cf inactive | LD9 cytotox inactive
Fc1cccc2sc(Nc3nc4c(F)cccc4s3)nc12	PrPC TRFRET 37.4 (no result: TcdB GH inh) | PrPC TRFRET cf 69.6 | LD9 cytotox inactive
C[C@@H]1COC(=O)[C@H](Cc2ccc(F)cc2)C/C=C\C[C@@H](CC(=O)NCCO)C(=O)N1	PrPC TRFRET 44.4 | PrPC TRFRET cf inactive | LD9 cytotox inactive
Nc1c(C(=O)Nc2ccc3c(c2)OCCO3)nnn1Cc1cccc(Br)c1	PrPC TRFRET 28.6 | PrPC TRFRET cf inactive | LD9 cytotox inactive
C/C(N)=C(/C#N)C(=O)CSc1nc2ccccc2c(=O)n1Cc1ccc(C)cc1	PrPC TRFRET 27 | PrPC TRFRET cf inactive | LD9 cytotox inactive
COc1ccccc1-c1n[nH]c(=S)n1-c1ccccc1	PrPC TRFRET 48.4 (no result: TcdB GH inh) | PrPC TRFRET cf 61.1 | LD9 cytotox inactive
CO[C@@H]1CN(C)C(=O)c2cc(NC(C)=O)ccc2OC[C@H](C)N(Cc2ccncc2)C[C@@H]1C	none (no result: GDH-TPI inh, FBA Mtb inh, Yp Topo-I inh, PrPC TRFRET)
CSCCC(Nc1ncnc2ccc(Br)cc12)C(=O)O (configuration not stated)	PrPC TRFRET 42 | PrPC TRFRET cf 104 | LD9 cytotox inactive
CC1CCc2sc(C(=O)Nc3ccc(C(N)=O)cc3)cc2C1 (configuration not stated)	PrPC TRFRET 70 | PrPC TRFRET cf 44 | LD9 cytotox inactive
C=CCNC(=S)Nc1cccc2ccccc12	none (no result: TcdB GH inh)
CCS(=O)(=O)N1CCCCN2[C@H](CO)[C@H](c3ccc(-c4ccccc4)cc3)[C@@H]2C1	none (no result: GDH-TPI inh, FBA Mtb inh, Yp Topo-I inh, PrPC TRFRET)
CCCC(=O)NC(c1ccccc1Cl)c1ccc2cccnc2c1O (configuration not stated)	PrPC TRFRET 26.9 | PrPC TRFRET cf 28.0 | LD9 cytotox 33.6
C/C=C/c1ccc([C@H]2[C@@H](CO)N(C(=O)C3CCC3)C23CN(S(=O)(=O)CC)C3)cc1	none (no result: GDH-TPI inh, FBA Mtb inh, Yp Topo-I inh, PrPC TRFRET)
Cc1cccc(/C=N/NC(=O)c2c(-c3ccccc3)noc2C)c1O	PrPC TRFRET 26 | PrPC TRFRET cf inactive | LD9 cytotox inactive
O=C(NC1CCCC1)[C@@H]1[C@@H](CO)[C@@H]2Cn3c(cccc3=O)[C@@H]2N1C(=O)NC1CCCC1	none (no result: GDH-TPI inh, FBA Mtb inh, Yp Topo-I inh, PrPC TRFRET)
CCNC(=O)[C@@H]1[C@@H](CO)[C@@H]2Cn3c(ccc(-c4ccc(F)cc4)c3=O)[C@@H]2N1CC1CC1	none (no result: GDH-TPI inh, FBA Mtb inh, Yp Topo-I inh, PrPC TRFRET)
CN(C)S(=O)(=O)c1ccc(N2CCCC2)c(C(=O)Nc2nc3ccccc3s2)c1	PrPC TRFRET 60.5 | PrPC TRFRET cf 60.9 | LD9 cytotox inactive
Cc1ccc(C(=O)Oc2ccc3ccc(=O)oc3c2)cc1	none
CN1CCN(S(=O)(=O)c2cccc(C(=O)Nc3cc(C(N)=O)cc(C(N)=O)c3)c2)CC1	PrPC TRFRET 30.0 | PrPC TRFRET cf 25.2 | LD9 cytotox inactive
CC=Cc1ccc2n(c1=O)C[C@H]1[C@H](CO)[C@@H](C(=O)N(C)C)[C@@H]2N1C(=O)c1ccccc1 (mixture of isomers)	none (no result: GDH-TPI inh, FBA Mtb inh, Yp Topo-I inh, PrPC TRFRET)
CCCC(=O)N1C[C@@H]2[C@H](c3ccccc31)[C@H](CO)N2C(=O)CC1CC1	none (no result: GDH-TPI inh, FBA Mtb inh, Yp Topo-I inh, PrPC TRFRET)
COc1cc(C(=O)NC2CCCCN(Cc3cccc(C(F)(F)F)c3)C2=O)cc(OC)c1OC (configuration not stated)	PrPC TRFRET 49.4 (no result: GDH-TPI inh, FBA Mtb inh, TcdB GH inh, Yp Topo-I inh) | PrPC TRFRET cf inactive | LD9 cytotox inactive
CCc1c(C)nc2c(Br)cccc2c1SCCC#N	PrPC TRFRET 64 | PrPC TRFRET cf 90 | LD9 cytotox inactive
Cc1noc(C)c1NC(=O)Nc1ccc2c(c1)C(=O)N([C@@H](C)CO)C[C@H](C)[C@H](CN(C)C(=O)NC(C)C)O2	none (no result: GDH-TPI inh, FBA Mtb inh, Yp Topo-I inh, PrPC TRFRET)
C[C@H]1CN([C@@H](C)CO)C(=O)c2cc(C#CC(C)(C)O)cnc2O[C@H]1CN(C)Cc1ccccn1	none (no result: GDH-TPI inh, FBA Mtb inh, Yp Topo-I inh, PrPC TRFRET)
O=C1C(=O)N(CCCn2ccnc2)C(c2ccc(Cl)cc2)/C1=C(\O)c1ccc2c(c1)OCCO2 (configuration not stated)	PrPC TRFRET 32 | PrPC TRFRET cf inactive | LD9 cytotox inactive
CCC(C)C(NC(=O)CCCNC(=O)CCC(=O)OC1O[C@H]2OC3(C)CC[C@H]4[C@H](C)CCC(C1C)C24OO3)C(=O)O (some centres not stated)	PrPC TRFRET 27.8 | PrPC TRFRET cf 31.0 | LD9 cytotox 22.1
COc1cc(/C=C/C(=O)OC(C)C(=O)Nc2c(C)n(C)n(-c3ccccc3)c2=O)ccc1OCC#N (configuration not stated)	none
